# Screening results: PubChem, National Center for Advancing Translational Sciences (NCATS)
# TDP1 cell noCPT: qHTS for Inhibitors of human tyrosyl-DNA phosphodiesterase 1 (TDP1): qHTS in cells in absence of CPT | AID 686978, 2013 | 420,000 tested, 15% active | Potency, µM (series often up to 46.2 µM), most hits filed as inhibitors | DT40 Tdp1-/- hTDP1 cells, no CPT, ATP luminescence, 48 h; further: nearly all actives have a fitted effect of over 55% in size
#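 Chicken DT40 Tdp1-/- cells complemented with human TDP1, screened without camptothecin (DMSO vehicle only), 400 cells/well. Compounds pin-transferred, cells incubated at 37 °C for at least 48 hr. Growth read as ATP-dependent luminescence (CellTiter-Glo, 30 min at RT).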
# HT1080NT lethal: qHTS for induction of synthetic lethality in tumor cells producing 2HG: qHTS for the HT-1080-NT fibrosarcoma cell line | HT-1080-NT fibrosarcoma viability, CellTiter-Glo ATP luminescence, 48 h | Potency, µM (top dose mostly 46.1 µM), actives largely listed as cytotoxic | 360,000 tested, 1.6% active | AID 686970, 2013;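 further: NT is the 2HG producing partner of a matched IDH1 knockdown line; nearly all actives have a fitted effect of over 55% in size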
#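 750 cells/well, RPMI + 5% FBS; 2 h settle, compound pin-transfer, 48 h at 37 degrees C. CellTiter-Glo 10 min RT, luminescence. Normalized to DMSO and media-only wells.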
# KB-V1 MDR tox: qHTS assay for MDR1-selective chemotherapeutics: Primary screen using the drug-selected MDR subline cells KB-V1; AID 1347076, 2019; KB-V1 MDR cells viability, CellTiter-Glo, 72 h; Potency, µM (series often up to 46.1 µM), most hits filed as cytotoxic; 400,000 tested, 3.4% active; further: nearly all actives have a fitted effect of over 60% in size
#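 KB-V1, DMEM (no phenol red) + 10% FBS; cpd pin-transferred, titration series; 72 h, 37 degrees C; CellTiter-Glo, luminescence. Data normalized, curve-fit.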
# HT1080 IDH1KD tx: qHTS for induction of synthetic lethality in tumor cells producing 2HG: qHTS for the HT-1080-IDH1KD cell line; AID 686971, 2013; 360,000 tested, 2% active; Potency, µM (highest dose often 46.1 µM), hits mostly cytotoxic; HT-1080 IDH1 knockdown viability, ATP luminescence, 48 h
#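 Using the IDH1-knockdown HT-1080 line run in the same batch and compound series as the NT line, viability after 48 h at 37 °C was determined by CellTiter-Glo luminescence and expressed as % activity.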
# DT40 TDP1 CPT: qHTS for Inhibitors of human tyrosyl-DNA phosphodiesterase 1 (TDP1): qHTS in cells in presence of CPT; AID 686979, 2013; chicken DT40 Tdp1-/-;hTDP1 cells + 20 nM CPT, ATP luminescence, 48 h; Potency, µM (highest dose often 46.2 µM), actives largely listed as inhibitors; 420,000 tested, 12% active; further: nearly all actives have a fitted effect of over 55% in size
#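 Chicken DT40 Tdp1-/- cells stably complemented with human TDP1 were seeded at 400 cells/well in medium containing 20 nM camptothecin, exposed to pin-transferred compounds, and grown at 37 °C for at least 48 hr. Viability was read as ATP luminescence.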
# KB-3-1 cytotox: qHTS assay for MDR1-selective chemotherapeutics: Primary screen using the parental adenocarcinoma cell KB-3-1; KB-3-1 viability, CellTiter-Glo ATP luminescence, 72 h; Potency, µM (titrated, usually from 46.1 µM), hits mostly cytotoxic; 400,000 tested, 1.4% active; further: nearly all actives have a fitted effect of over 60% in size
#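 KB-3-1 parental drug-naive adenocarcinoma cells in DMEM/10% FBS, incubated 72 h at 37 C with pin-transferred compounds across a concentration series. Viability by CellTiter-Glo luminescence; concentration-response curves fitted after normalization.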
# A number is an active result; i = inactive; ? = inconclusive; nt = not tested or not shown. An excerpt weighted towards active compounds, which were near 19% of everything screened. The call rests on the fitted dose curve; in most records, active means well fitted curve in the direction sought with a large enough effect; inconclusive means small, poorly fitted or top-dose-only effect, or another doubt; inactive means no such curve, though single readings can be large; an effect the other way counts as inactive or inconclusive.
SMILES,TDP1 cell noCPT,HT1080NT lethal,KB-V1 MDR tox,HT1080 IDH1KD tx,DT40 TDP1 CPT,KB-3-1 cytotox
CC(C)C(OC(=O)Cn1nnc2ccccc21)C(=O)NC1CCCC1 (stereo not drawn),i,i,i,i,i,i
Cc1c(C(=O)N2CCOc3ccccc3C2)sc2ncnc(NCCCN3CCOCC3)c12,i,nt,nt,nt,i,nt
O=C(CSc1nc(-c2ccco2)cc(C(F)(F)F)n1)NC1CCCC1,?,i,i,i,21µM,i
COc1ccccc1C(=O)Nc1ncc2c(n1)CC(c1ccco1)CC2=O (stereo not drawn),?,i,i,i,?,i
COCCNC(=O)C(c1ccc(F)cc1)N(C(=O)CCC(=O)Nc1nccs1)c1cccc(C)c1 (stereo not drawn),i,i,i,i,i,i
COc1ccc(C(=O)N2CCC[C@@]3(CCN(Cc4cc(C(F)(F)F)cc(C(F)(F)F)c4)C3)C2)cc1,?,nt,nt,nt,i,nt
COc1ccccc1-c1cc(C(=O)Nc2cc(C)nn2-c2ccccc2)no1,26µM,?,6.5µM,3.2µM,18µM,5.2µM
N#CC1=C(N)OC2=C(C(=O)CCC2)C1c1cc2c(cc1Br)OCO2 (stereo not drawn),i,i,i,i,i,i
CC1C(=O)N(Cc2cn(Cc3ccco3)nn2)CCS(=O)(=O)N1Cc1ccc(-c2cccc(N(C)C)c2)cc1 (stereo not drawn),16.4µM,i,i,i,25.9µM,i
COc1ccc(C(=O)Nc2cccc3c2CCCC3)c(OC)c1,?,i,?,i,i,i
Cc1cc(C)n2ncc(C(=O)Nc3ccccc3)c2n1,nt,nt,?,nt,nt,i
O=C(NCC(c1ccco1)N1CCCCC1)c1ccc(NS(=O)(=O)c2ccc(F)cc2)cc1 (stereo not drawn),?,i,nt,i,i,nt
Cc1ccccc1C(=O)NNS(=O)(=O)c1ccc(F)cc1,i,i,i,i,i,i
COc1cc2c(cc1OC)C(c1ccccc1N)=NCC2,20.6µM,i,i,i,?,i
Cc1cccc(C(=O)NNc2ncnc3c2cnn3-c2ccc(C)cc2C)c1,?,nt,i,nt,23µM,i
Cc1ccc(S(=O)(=O)c2cn(C)c3cc(N4CCCCC4)c(F)cc3c2=O)cc1,?,nt,i,nt,?,i
COc1cccc(CNc2nc3cc(-c4ccccc4)sc3c(=O)n2C)c1OC,29µM,?,i,?,16µM,23µM
CC(=O)Nc1ccc(-c2ccnc3c2CC(C)(C(=O)Nc2cccc(Oc4ccccc4)c2)O3)cc1 (stereo not drawn),16µM,?,?,?,26µM,?
O=C(NNc1nc(-c2ccc(Br)cc2)cs1)c1ccco1,16µM,i,i,?,18µM,?
O=C(NC1CCCCC1)C(c1ccncc1)n1c(=O)c(-c2cc3ccccc3[nH]2)nc2ccccc21 (stereo not drawn),?,?,16.4µM,?,18.4µM,20.6µM
CCc1nnc(N/N=C/c2cc(Br)c(O)cc2O)n1N,?,?,i,?,4.1µM,?
COc1ccc(C=C(C(=O)O)c2ccc(OC)cc2)cc1,i,i,i,i,i,i
CSc1oc(-c2ccccc2)nc1S(=O)(=O)c1ccc(C)cc1,?,i,21µM,i,?,i
Cc1cn(CC(=O)NCCc2c[nH]c3ccccc23)c(=O)[nH]c1=O,i,i,i,i,i,i
CCCCN(C(=O)COC(=O)C1(c2ccccc2)CC1)c1c(N)n(CCC)c(=O)[nH]c1=O,i,i,i,i,i,i
SMILES,TDP1 cell noCPT,HT1080NT lethal,KB-V1 MDR tox,HT1080 IDH1KD tx,DT40 TDP1 CPT,KB-3-1 cytotox
CC(=O)c1ccc([N+](=O)[O-])c(CS(=O)(=O)c2ccc(Cl)cc2)c1,i,i,i,i,i,i
COCC(=O)N1CCC2(CCN(Cc3ccc(C#N)cc3)CC2)CC1,i,nt,nt,nt,i,nt
COCCCn1c(SCC(=O)Nc2ccc(C(C)=O)cc2)nc2ccccc2c1=O,21µM,i,?,i,?,i
O=C(/C=C/c1ccc([N+](=O)[O-])cc1)c1cccnc1,?,i,i,?,15µM,i
O=C(NCCc1ccccc1)c1nc2nc(-c3cccs3)cc(C(F)(F)F)n2n1,29µM,i,?,i,21µM,i
COc1ccccc1CNc1nc2cc(-c3ccc(OC)c(OC)c3)sc2c(=O)n1C,16µM,i,9.2µM,i,23µM,?
Fc1ccccc1CCNc1c2c(nc3ncnn13)CCCC2,5.17µM,i,i,i,9.2µM,?
CC(=O)OC(C[N+]1(C)CCCCCC1)c1ccccc1 (stereo not drawn),i,i,i,i,i,i
CN(C)CCOc1ccc(C(C)(C)c2ccccc2)cc1,?,i,i,i,?,i
COc1cc(CN(C(=S)NCC(=O)O)C2CCCC2)cc(OC)c1OC,i,i,i,i,i,i
O=C1C(=Cc2ccc(Cl)cc2)CCc2ccccc21,?,?,i,?,20.6µM,i
O=C(Nc1cccc(S(=O)(=O)N2CCOCC2)c1)c1cc(S(=O)(=O)N2CCOCC2)c(Cl)cc1Cl,?,i,i,i,15µM,?
Cc1cccc(C(=O)OCC(=O)NCc2cccs2)c1,i,i,i,i,?,i
CC(C)[C@H]1c2ccc(F)cc2CC[C@@]1(CCN(C)CCCc1nc2ccccc2[nH]1)OC(=O)C1CC1,4.47µM,nt,20.6µM,nt,5.01µM,?
CCOC(=O)c1sc2nc(CC(=O)OC)nc(NCc3ccc(F)cc3)c2c1C,16µM,i,?,i,18µM,i
CCCc1ccc2oc(C(=O)N(C)Cc3cnccn3)c(C)c2c1,?,i,?,i,?,?
COC(=O)c1sc2nc(CSc3nc4ccc(C)cc4[nH]3)[nH]c(=O)c2c1C,i,i,i,i,?,i
Cc1ccc(C)c(CSc2nnc3[nH]c(=O)cc(-c4ccccc4)n23)c1,i,nt,nt,nt,i,nt
CCn1ccnc1CN1CCc2c([nH]c3ccccc23)C1C1CCCCC1 (stereo not drawn),25.9µM,i,i,i,?,i
